Screens: PubChem BioAssay, Center for Chemical Genomics, University of Michigan
This excerpt belongs to a sample that is enriched for hits.
Dicer processing: inhibitors of human Dicer processing of pre-microRNA; Q9UPY3; cat-ELCCA pre-miR-21 Dicer processing, chemiluminescence; stronger effect = higher value; z-score at 25 µM; actives 6% (n = 47,000); AID 1347074; in the data active means z-score above about 3, passing the limit was not always enough;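 further: plate controls were vehicle for no effect and no enzyme for full effect; higher signal means more uncleaved substrate so more Dicer inhibition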
* = called active by the depositor.

Screening COCCCNc1nc(=O)[nH]nc1C returned Dicer processing 1.
Cc1ccc(-c2ccc(C)cc2[N+](=O)[O-])c([N+](=O)[O-])c1 was read as Dicer processing -0.74.
For CCOC(=O)c1cc(C#N)c(Oc2ccccc2)nc1C(F)(F)F the results were Dicer processing -0.08.
For c1ccc(CN2CCN(C3CCN(Cc4ccccn4)CC3)CC2)cc1 the results were Dicer processing 1.2.
`CN1c2ccsc2C(=O)/C(=C\Nc2ccccc2Cl)S1(=O)=O` gave Dicer processing -0.04.
`Cc1cccc(-c2nc3n(n2)C(c2ccc(O)cc2)C2=C(CCCC2=O)N3)c1` (stereo not drawn) gave Dicer processing 0.2.
CC(NC(=O)c1nn2c(c1Cl)NC(c1ccccc1)CC2C(F)(F)F)c1ccccc1 (stereo not drawn) was read as Dicer processing -0.69.
Cc1cccc2[nH]c(-c3ccc(N)cc3)nc12 was read as Dicer processing 6.8*.
CCc1ccc(C(=O)CC2(O)C(=O)Nc3ccccc32)cc1 (stereo not drawn) was read as Dicer processing -0.1.
`C/C(=N\OC(=O)Nc1ccccc1)c1cc2cc([N+](=O)[O-])ccc2o1` gave Dicer processing -0.27.
For COc1ccc(C2C(C#N)=C(N)Oc3cc(O)ccc32)cc1Br (stereo not drawn) the results were Dicer processing 0.46.
Screening Cc1nc2ncccn2c1-c1csc(Nc2ccc(O)cc2)n1 returned Dicer processing 9.1.
Screening O=C(Nc1ccccc1)N1CCSCC1 returned Dicer processing 1.6.
COc1nc(-c2ccccc2)ccc1-c1noc(-c2ccc(C)cc2)n1 was read as Dicer processing 1.5.
For CCOc1ccc(/C(O)=C2\C(=O)C(=O)N(c3nccs3)C2c2ccc(OC)cc2)cc1 (stereo not drawn) the results were Dicer processing -1.2.
`Nc1nnc(SCc2c(-c3ccccc3)nnn2-c2ccc(F)cc2F)s1` gave Dicer processing 0.09.
CCOC(=O)c1c(NC(=O)C2Cc3ccc(C)cc3C(=O)O2)sc2c1CCC2 (stereo not drawn) was read as Dicer processing -1.9.
COC(=O)c1c(C)oc(C)c1S(=O)(=O)Nc1ccccc1SCc1c(F)cccc1Cl was read as Dicer processing 0.06.
For N=C1C(c2nc3ccccc3s2)=C(O)CN1C1CCCCC1 the results were Dicer processing 3.1*.
`COc1ccccc1C1Nc2c(C)cccc2-c2cc(C)nn21` (stereo not drawn) gave Dicer processing 3.9*.
`CCOc1cc(C2C(C#N)=C(N)Oc3c2ccc2ccccc32)ccc1O` (stereo not drawn) gave Dicer processing 7.2*.
`O=c1[nH]nc(SCc2c(Cl)cccc2Cl)n1-c1ccc2c(c1)OCCO2` gave Dicer processing -0.7.
`COc1cc(OC)c2nc(C)c3c(c2c1)N(c1cccc(C(F)(F)F)c1)CC3` gave Dicer processing -1.
`Cc1ccc2nc3c(nc2c1)C(O)=C3O` gave Dicer processing 2.8.
`C=CCNC(=O)O/N=C/c1csc([N+](=O)[O-])c1` gave Dicer processing 0.07.
For CC1=C(C(=O)Nc2cc(C)ccn2)C(c2ccc(Br)cc2)C2=C(CC(C)(C)CC2=O)N1 (stereo not drawn) the results were Dicer processing 0.96.
CC(C)(C)NCC(O)Cn1c2ccccc2c2ccccc21 (stereo not drawn) was read as Dicer processing 0.67.
For CSc1ccc(CN2CCN(Cc3ccncc3)CC2)cc1 the results were Dicer processing -1.2.
Screening Cn1c(=O)c2c(nc(NCCCO)n2Cc2ccc(Br)cc2)n(C)c1=O returned Dicer processing 2.1.
Cn1nc(CC(=O)Nc2nnc(SCCC(=O)Nc3ccccc3)s2)c2ccccc2c1=O was read as Dicer processing -0.28.
Screening COc1ccc(CCNC(=S)NCCc2ccccc2)cc1OC returned Dicer processing 0.7.
For Cc1ccc(CNc2oc(COc3ccccc3C)nc2C#N)cc1 the results were Dicer processing -1.2.
`N#Cc1c(SCc2ccc(Cl)cc2)nsc1Nc1ccc(Cl)cc1` gave Dicer processing 3*.
`CCOC(=O)Cn1c(=O)n(CC(=O)OCC)c2ccccc21` gave Dicer processing -1.1.
CC1=CC(C)(C)N(C(=O)c2ccco2)c2ccc(OC(=O)c3ccco3)cc21 was read as Dicer processing -0.29.
For CCCc1cnc(N2CCN(S(C)(=O)=O)CC2)nc1 the results were Dicer processing 3.5*.
For CC(=O)Nc1ccc(S(=O)(=O)Oc2c(Cl)cc(C)cc2Cl)cc1 the results were Dicer processing 4.5*.
`COc1ccc(C2C(OC(C)=O)C(c3ccccc3OCc3ccccc3)=NN2C(C)=O)cc1` (stereo not drawn) gave Dicer processing 0.1.
For CN(C)CCCN1C(=O)C(=O)/C(=C(/O)c2ccc(F)cc2)C1c1cccs1 (stereo not drawn) the results were Dicer processing -0.02.
Cc1cccc2c1NC(=O)C2(O)CC(=O)c1ccc(C(C)C)cc1 (stereo not drawn) was read as Dicer processing 1.2.
Screening COc1ccc(OCc2nc(C#N)c(N3CCN(c4ccccc4)CC3)o2)cc1 returned Dicer processing 3*.
COCCCn1c(=S)[nH]c2ccccc2c1=O was read as Dicer processing -1.9.
